Rows were chosen to be rich in hits. Some 1.8% of all compounds tested hit in one or more screens of this group.
NadD block: NadD (S. aureus) enzyme inhibition. AID 602399. 0.78% of 360,000 active. purified NadD enzyme, colorimetric absorbance read-out. inhibition, % at 20 µM; in the data active means inhibition above about 26%
pCIP destab: compounds decreasing mouse p/CIP protein stability | 0.01% of 290,000 active | decrease of EGFP signal, % at 10 µM | F442A p/CIP-EGFP cells, EGFP fluorescence, 16 h | Q05BA5;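 active means EGFP signal decrease of at least 30% at 10 µM or well 3 SD below plate mean, unless failing retest; inactive means the rest, including hits failing retest or dose response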
UBC9 SUMO inh: SUMOylation inhibition; P63279; HTRF SUMOylation assay, SAE1/SAE2 + UBC9, in vitro; inhibition, % at 35 µM; 0.36% of 290,000 active; AID 2006; in the data active means inhibition above about 50%, passing the limit was not always enough
Target sequence (P63279 whole entry, looked up): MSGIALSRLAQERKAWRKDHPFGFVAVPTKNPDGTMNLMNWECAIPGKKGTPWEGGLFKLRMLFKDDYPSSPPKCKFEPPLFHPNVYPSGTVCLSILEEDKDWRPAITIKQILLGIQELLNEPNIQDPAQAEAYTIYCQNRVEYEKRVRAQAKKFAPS
PHOSPHO1 block: PHOSPHO1 (human) inhibition; recombinant PHOSPHO1, absorbance phosphatase assay; Q8TCT1; 1.1% of 290,000 active; inhibition, % at 13.3 µM; in the data active means inhibition above about 60%
Target sequence (Q8TCT1 whole entry, looked up): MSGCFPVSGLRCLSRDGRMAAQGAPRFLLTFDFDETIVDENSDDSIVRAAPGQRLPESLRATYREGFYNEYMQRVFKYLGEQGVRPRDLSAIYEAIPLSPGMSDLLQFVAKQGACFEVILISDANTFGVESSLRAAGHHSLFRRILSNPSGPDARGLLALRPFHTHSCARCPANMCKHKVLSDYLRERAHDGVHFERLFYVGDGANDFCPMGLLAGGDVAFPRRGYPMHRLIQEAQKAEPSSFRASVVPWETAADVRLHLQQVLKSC
NadD conf: NadD (S. aureus) inhibition, single concentration confirmation; shares compounds with NadD block; purified S. aureus NadD, colorimetric enzyme assay; inhibition, % at 20 µM; 13% of 2,000 active; AID 624309; in the data active means inhibition mostly above about 42%, no sharp cut-off; inactive means mostly below about 42%
* = called active by the depositor; · = not tested or not shown.

SMILES | NadD block | pCIP destab | UBC9 SUMO inh | PHOSPHO1 block | NadD conf
COc1ccccc1C(=O)NCCC(=O)NC1CCCCCC1 | 1 | · | · | · | ·
CC(C)c1ccc(NC(=O)CSc2nc3ccsc3c(=O)n2Cc2ccc(C(=O)O)cc2)cc1 | 32* | -3 | 0 | 48 | 46
O=C(NCC(F)(F)F)c1ccc(S(=O)(=O)Nc2ccccc2N2CCCC2)cc1 | 40* | · | · | · | 11
CCOC(=O)c1cc(-c2ccccc2)sc1NC(=O)C(C)N1C(=O)NC(C)(c2ccc(Cl)cc2)C1=O (centres undefined) | 30* | 6 | 1 | 14 | -8
CC1=CC(=O)N(c2cccc3c(N4C(=O)C=C(C)C4=O)cccc23)C1=O | 58* | · | · | · | 41
O=C1NC[C@@H](CCCCN2C[C@H](Cc3ccc(O)cc3)N(CC3CCCCC3)C(=O)C2=O)N(CCC2CCCCC2)C1=O | 27 | · | · | · | ·
Cn1c(N)c(C(=O)COC(=O)c2cc(-c3ccccc3)nc3ccccc23)c(=O)n(Cc2ccccc2)c1=O | 29* | 1 | -5 | -11 | 4
CCOc1cc(-c2c(C#N)c(N)nc3c2CCc2ccccc2-3)ccc1O | 4 | 7 | -10 | -12 | ·
Cc1ccc(NC(=O)Nc2ncccc2C)cc1 | -5 | -3 | 0 | -4 | ·
CCc1nc2ccc(C(=O)Nc3ccc(NC(C)=O)cc3)cn2c1N(C)CCCc1ccccc1 | 7 | · | · | · | ·
C#Cc1ccc([C@H]2C=C(C(=O)NCc3nc4ccccc4[nH]3)O[C@@H](OCc3ccc(CO)cc3)C2)cc1 | 33* | · | · | · | 46*
CCn1c2ccccc2c2cc(N=C3SC(CC(=O)Nc4ccccc4)C(=O)N3C)ccc21 (centres undefined) | 31* | -9 | 13 | 28 | 19
COc1ccccc1C(=O)NCCC(=O)N1CC=C(c2ccccc2)CC1 | 42* | · | · | · | 8
CCNC(=O)C1CCCN(C(=O)c2ccc(-c3ccccc3)cc2)CC1 (centres undefined) | -4 | · | · | · | ·
COC(=O)c1ccc(Cn2nnc3c(=O)[nH]c(C4CCCN(S(=O)(=O)c5cccc(Cl)c5)C4)nc32)cc1 (centres undefined) | 33* | -56 | 7 | 24 | 15
O=S(=O)(Nc1cccc(-c2ccc(N3CCCCCC3)nn2)c1)c1ccccc1Cl | 50* | 4 | -9 | -7 | 36
O=C(CNc1cccc2ccccc12)N/N=C/c1ccc([N+](=O)[O-])cc1 | 40* | -11 | 71 | 3 | 44*
COc1ccc(-c2cnc3c(NC=O)cc(-c4ccccc4OC)cn23)cc1OC | 7 | · | · | · | ·
CCCn1c(N2CCN(CC(=O)c3c(C)n(C)c4ccccc34)CC2)nc2c1c(=O)[nH]c(=O)n2C | 6 | -2 | -8 | 4 | ·
COc1cccc(-c2oc3c(c2C(=O)OCCN2CCCCC2)C(O)CCC3)c1 (centres undefined) | -9 | · | · | · | ·
COc1ccc(/C=N/N=C2/NC(=O)C(CC(=O)O)S2)cc1OCc1ccc(Cl)cc1Cl (centres undefined) | 36* | -12 | -7 | -7 | 31
Cn1c(C(=O)N2CCN(c3ccc(Cl)cc3)CC2)cc2c(=O)[nH]c3ccccc3c21 | 17 | -9 | -1 | 35 | ·
N#Cc1c(NC2CCCCC2)nc(-c2ccco2)c2c1CCCC2 | 38* | 1 | 29 | 11 | 10
CCC(C)n1c(SCC(=O)N(CC)c2c(N)n(Cc3ccccc3)c(=O)[nH]c2=O)nc2ccccc2c1=O (centres undefined) | 7 | · | · | · | ·
O=C(Nc1ncnc2c1C(c1ccccc1)c1c(ccc3ccccc13)O2)c1ccccc1 (centres undefined) | 26 | · | · | · | ·
SMILES | NadD block | pCIP destab | UBC9 SUMO inh | PHOSPHO1 block | NadD conf
COc1ccc2c(CC(=O)N[C@@H](Cc3ccccc3)C(=O)O)cc(=O)oc2c1C | -3 | -12 | 3 | 14 | ·
CCOC(=O)c1sc(NC(=O)c2cc(-c3ccccc3C)nc3ccccc23)c(C#N)c1C | 48* | 6 | -5 | 65* | 29
O=C(Nc1ccc(N2CCCCC2)cc1)c1cccnc1Cl | -2 | -12 | 11 | 53 | ·
OCCCn1c(C2CCCN2c2nc(-c3ccc(Cl)cc3)cs2)nc2cc(Cl)c(Cl)cc21 (centres undefined) | 29 | · | · | · | ·
O=C(/C=C/c1ccc([N+](=O)[O-])cc1)/C=C/c1ccco1 | 38* | -21 | 32 | 16 | 32
CC(=O)CC1c2cc(F)ccc2C=C(c2ccsc2)N1c1ccc(C#Cc2cncn2C)cc1 (centres undefined) | 42* | · | · | · | 38
CCOC(=O)N1CCN(C(=O)C2CCN(C(=O)c3ccccc3C)CC2)CC1 | 19 | · | · | · | ·
Cc1cc(C)c(S(=O)(=O)Nc2cc(SCC(=O)O)c(O)c3ccccc23)cc1C | · | -1 | 72 | 10 | ·
CCCCCCc1cc2cc(C(=O)OCC)c(=O)oc2cc1O | 15 | -10 | 11 | 19 | ·
CCCCNC(=O)c1c(N)[nH]c(C(=O)c2ccccc2)c1-c1ccccn1 | 2 | · | · | · | ·
N#C/C(=C(/O)CN1CCN(c2ccccc2F)CC1)c1nc(-c2ccccc2)cs1 | 31* | -4 | -13 | 34 | 25

Screens: PubChem BioAssay, Sanford-Burnham Center for Chemical Genomics
